Bioassay records as filed in PubChem BioAssay.
Compounds with a hit are over-represented: about 3.9% of the library has one in this group of screens.
FH mod = Identification of activators of human fumarate hydratase by quantitative high-throughput screening; Potency, µM (doses to about 79.9 µM), without a hit: top-dose activity change, negative = inhibition, actives largely listed as inhibitors; FH coupled MDH/diaphorase resazurin fluorescence, 15 min; 0.22% of 54,000 active; further: potency means the concentration at half of the fitted maximal effect; on the % scale 0 is the no-effect control and ±100 the full control effect; the screen sought activators but most active calls are inhibition curves; nearly all actives have a fitted effect of over 45% in size
OvCa metastasis = Primary qHTS assay for Inhibitors of ovarian cancer metastasis using an organotypic tumor microenvironment (TME) model. Potency, µM (titrated, usually from 45.8 µM), for inactives: at the top dose activity change, negative = inhibition, hits mostly inhibitors. SKOV3ip1-GFP adhesion/invasion on 3D omental model, fluorescence. 0.1% of 46,000 active;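 further: potency means the concentration at half of the fitted maximal effect; plate controls were DMSO wells for no effect and tomatine positive control wells for full effect; nearly all actives have a fitted effect of over 65% in size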
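Primary human omental fibroblast/mesothelial 3D culture pre-formed 48 h. SKOV3ip1-GFP cells added with compounds (0.36-46 umol/L), incubated 2 h RT/16 h 37 C, fixed; GFP cells quantified at 488/509 nm.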
NTMT1 inh = Primary qHTS for Inhibitors of N-terminal methyltransferase 1 (NTMT1): MTaseGlo Assay; N-terminal Xaa-Pro-Lys N-methyltransferase 1 (Homo sapiens), Q9BV86; NTMT1 MTase-Glo SAH luminescence, purified enzyme; Potency, µM (highest dose often 114 µM), inactives show top-dose activity change, negative = inhibition, most hits filed as inhibitors; 2.5% of 59,000 active;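 further: potency means the concentration at half of the fitted maximal effect; plate controls were DMSO vehicle for no effect and no enzyme for full effect; nearly all actives have a fitted effect of over 65% in size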
Target sequence (Q9BV86 whole entry, looked up): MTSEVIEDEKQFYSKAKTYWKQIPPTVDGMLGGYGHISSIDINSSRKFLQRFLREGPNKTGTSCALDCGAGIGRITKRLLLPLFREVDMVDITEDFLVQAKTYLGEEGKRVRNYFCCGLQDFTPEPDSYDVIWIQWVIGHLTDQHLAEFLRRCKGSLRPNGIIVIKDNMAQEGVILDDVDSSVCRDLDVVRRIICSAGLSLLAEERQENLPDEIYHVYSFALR
DRV1 agonist = qHTS for Agonists of Human Resolvin D1 Receptor DRV1 | Probable G-protein coupled receptor 32 (Homo sapiens), O75388 | CHO-K1 GPR32 beta-arrestin PathHunter luminescence, 90 min; zero percent set by DMSO-only wells | activation, % at 76.9 µM | 2.5% of 48,000 active;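 active means activation of at least 60% and not above a set upper limit, about 1 call in 100 departs from these limits; inconclusive means activation of 40% to 60%, or above that upper limit; inactive means activation under 40%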; further: 0% is about no effect
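Beta-arrestin recruitment read-out: luminescence from complemented beta-Gal in CHO-K1 GPR32 PathHunter cells, measured 1 h after detection reagent at ambient temperature following 90 min compound exposure at 37 °C; DMSO served as basal (EC0) control.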
Sfp qHTS opt = qHTS Assay for Inhibitos of Bacillus subtilis Sfp phosphopantetheinyl transferase (PPTase): Chemistry Optimization Followup; purified Sfp PPTase enzyme activity, qHTS; AID 540350, 2011; Potency, µM (titrated, usually from 114 µM), inactives show top-dose activity change, negative = inhibition, hits mostly inhibitors; 78% of 230 active; shares compounds with NTMT1 inh
Bsub HM489 growth = qHTS for Inhibitos of Bacillus subtilis Sfp phosphopantetheinyl transferase (PPTase): Chemistry Optimization Followup in B. Subtilis HM489; 50% of 220 active; shares compounds with NTMT1 inh; B. subtilis HM489 (acpS-) growth, BacTiter-Glo, 5 h; Potency, µM (titrated, usually from 114 µM), without a hit: top-dose activity change, negative = inhibition, actives largely listed as inhibitors
Sfp PPTase gel = Gel-Based Assay for Inhibitos of Bacillus subtilis Sfp phosphopantetheinyl transferase (PPTase): Chemistry Optimization Followup | shares compounds with NTMT1 inh | purified Sfp PPTase, gel-based product detection | Potency, µM (top dose mostly 250 µM), inactives show at the highest dose activity change, negative = inhibition, actives largely listed as inhibitors | 54% of 220 active
Sfp inh SAR2 = qHTS Assay for Inhibitors of Bacillus subtilis Sfp phosphopantetheinyl transferase (PPTase): SAR Round 2 | shares compounds with NTMT1 inh | purified Sfp enzyme, PPTase activity, qHTS | Potency, µM (doses to about 57.1 µM), without a hit: at the top dose activity change, negative = inhibition, usual class: inhibitors | 87% of 230 active
hGST ctr = qHTS Assay for Inhibitors of Bacillus subtilis Sfp phosphopantetheinyl transferase (PPTase): SAR in hGST A1-1; hGST A1-1 enzyme activity counter-screen, qHTS; shares compounds with NTMT1 inh; 55 tested, under 10 active; Potency, µM (doses to about 114 µM), inactives show at the top dose activity change, negative = inhibition, usual class: inhibitors
HSD17B4 counter = Extended Characterization of HPGD Inhibitors: Counterscreen Against HSD17b4; 10% of 230 active; purified HSD17B4, estradiol/NAD+, NADH fluorescence; shares compounds with NTMT1 inh; Potency, µM (series often up to 57.1 µM), inactives show at the highest dose activity change, negative = inhibition, actives largely listed as inhibitors
ALDH1A1 counter = Extended Characterization of HPGD Inhibitors: Counterscreen Against ALDH1A1; recombinant ALDH1A1, NADH fluorescence, propionaldehyde/NAD+; shares compounds with NTMT1 inh; 93% of 230 active; Potency, µM (highest dose often 57.1 µM), inactives show at the top dose activity change, negative = inhibition, usual class: inhibitors
Target sequence (P00352 whole entry, looked up): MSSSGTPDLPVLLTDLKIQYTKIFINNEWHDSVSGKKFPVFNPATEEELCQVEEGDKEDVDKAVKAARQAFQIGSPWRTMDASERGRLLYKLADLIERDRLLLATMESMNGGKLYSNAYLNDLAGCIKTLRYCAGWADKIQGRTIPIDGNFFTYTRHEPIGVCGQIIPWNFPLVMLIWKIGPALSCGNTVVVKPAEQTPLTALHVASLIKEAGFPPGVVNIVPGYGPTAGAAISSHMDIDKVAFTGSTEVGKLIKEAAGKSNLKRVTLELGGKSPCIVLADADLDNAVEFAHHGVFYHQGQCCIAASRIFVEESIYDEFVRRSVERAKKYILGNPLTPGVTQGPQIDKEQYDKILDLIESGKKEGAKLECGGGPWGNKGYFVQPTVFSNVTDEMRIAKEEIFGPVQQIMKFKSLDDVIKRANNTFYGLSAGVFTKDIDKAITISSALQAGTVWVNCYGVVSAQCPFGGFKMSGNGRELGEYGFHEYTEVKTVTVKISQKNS
NNMT counter = Counterscreen qHTS for Inhibitors of N-terminal methyltransferase 1 (NTMT1): NNMT MTaseGlo assay; shares compounds with NTMT1 inh; NNMT MTase-Glo luminescence, SAH detection; Potency, µM (series often up to 57.1 µM), without a hit: at the highest dose activity, negative = inhibition, most hits filed as inhibitors; 10% of 120 active; AID 1645878, 2021
* hit, by the source's call; i = inactive; ? = inconclusive; . = no result given; [ ] = remark or other dose. Unless noted, the call rests on the fitted dose curve; in most records, active means well fitted curve in the direction sought with a large enough effect; inconclusive means small, poorly fitted or top-dose-only effect, or another doubt; inactive means no such curve, though single readings can be large; an effect the other way counts as inactive or inconclusive.

SMILES	FH mod	OvCa metastasis	NTMT1 inh	DRV1 agonist	Sfp inh SAR2	HSD17B4 counter	ALDH1A1 counter	others
Cc1ccnc(CC(=S)N2CCN(c3cccc(C(F)(F)F)c3)CC2)c1	.	.	0%	.	?	?	9.6µM*	Sfp qHTS opt=24µM*;Bsub HM489 growth=?;Sfp PPTase gel=10µM*
N=C1S/C(=C\c2ccc(-c3ccc4c(c3)C(=O)NC4=O)o2)C(=O)N1c1ccc(Br)cc1	.	.	-13%[57.5 µM]	.	.	.	.
Cc1cc(C)nc(NC(=S)N2CCN(c3cc(C#N)cc(C#N)c3)CC2)c1	.	.	?	.	0.65µM*	-13%	17µM*	Sfp qHTS opt=2.4µM*;Bsub HM489 growth=93%;Sfp PPTase gel=-73%
CC(Cc1ccccc1)C(=O)Nc1ccc(Cl)cc1C(=O)O (configuration not stated)	.	.	18%	.	-20%	24µM*	24µM*	hGST ctr=?
CCC(C)CCCCC(=O)N[C@@H](CCN)C(=O)NC(C(=O)N[C@H](CCN)C(=O)N[C@@H]1CCNC(=O)C([C@@H](C)O)NC(=O)[C@@H](CCN)NC(=O)[C@@H](CCN)NC(=O)[C@@H](CC(C)C)NC(=O)[C@H](Cc2ccccc2)NC(=O)[C@H](CCN)NC1=O)[C@@H](C)O (some centres not stated)	6%[53.3 µM]	2%	?	.	.	.	.
O=c1ncn2nc(Sc3ccc(F)cc3F)ccc2c1-c1c(Cl)cccc1Cl	-2%	-7%	14%	.	.	.	.
C/C(=N\N=C(N)N)c1cc(NC(=O)CCCCCCCCC(=O)Nc2cc(/C(C)=N/N=C(N)N)cc(/C(C)=N/N=C(N)N)c2)cc(/C(C)=N/N=C(N)N)c1	-3%	.	5.6µM*	.	.	.	.	NNMT counter=?
CCOC(=O)C(=O)c1csc(NC=O)n1	-4%[53.3 µM]	.	15%[57.5 µM]	8	.	.	.
CC(C)(C)c1ccc(C(=O)Nc2cn3cc(-n4ccnc4)ccc3n2)cc1	16%	.	4%[57.5 µM]	.	.	.	.
Cc1cc(C)nc(NC(=S)N2CCN(c3ccc4occc4c3)CC2)c1	.	.	?	.	4.6µM*	?	17µM*	Sfp qHTS opt=3.7µM*;Bsub HM489 growth=?;Sfp PPTase gel=4µM*
Cc1ccnc(NC(=S)N2CCN(c3ccc(Br)cc3)CC2)c1	.	.	?	.	1.8µM*	-13%	3.4µM*	Sfp qHTS opt=5.9µM*;Bsub HM489 growth=24µM*;Sfp PPTase gel=7.9µM*
Cc1cc(C)nc(NC(=S)N2CCN(c3cc(F)cc(F)c3)CC2)c1	.	.	.	.	1.3µM*	.	.	Sfp qHTS opt=6.6µM*;Bsub HM489 growth=37µM*;Sfp PPTase gel=10µM*
OCc1ccc(-c2ccc(-c3ccc(CO)s3)o2)s1	1%[53.3 µM]	i	?	.	.	.	.	NNMT counter=-28%[28.6 µM]
COc1ccccc1NC(=O)CN1C(=O)CCSc2ccccc21	-37%	i	-1%	-7	.	.	.
Cc1cc(C)nc(NC(=S)N2CCN(c3cc(Cl)c(Cl)c(Cl)c3)CC2)c1	.	.	?	.	0.36µM*	-8%	6.1µM*	Sfp qHTS opt=1.5µM*;Bsub HM489 growth=8%;Sfp PPTase gel=10µM*
Clc1cccc(-n2ncc3c(NCCCc4ccccc4)ncnc32)c1	-18%	-18%	?	?	.	.	.
Clc1ccc(Nc2nc(-c3ccccc3)c3ccccc3n2)c(Cl)c1	-4%	3%	8%	-4	.	.	.
FC(F)(F)c1ccc(N2CCN(C(=S)Nc3ccccn3)CC2)cc1	.	.	?	.	0.58µM*	-11%	2.4µM*	Sfp qHTS opt=2.4µM*;Bsub HM489 growth=21µM*;Sfp PPTase gel=5µM*
O=[S+]([O-])(NCc1nccs1)c1ccc(Nc2nc(-c3ccccc3)cs2)cc1	.	.	-9%	.	.	.	.
NCC(CNc1nc(Nc2cccc(NC(=O)N3CCCC3)c2)ncc1I)C(=O)c1cccs1 (configuration not stated)	0%	.	?	.	.	.	.	NNMT counter=?
N#CC1(c2ccc(F)cc2)CCC(=O)CC1	-6%[53.3 µM]	.	11%[57.5 µM]	-7	.	.	.
Cc1nc(C#Cc2ccnc(Cl)c2)c(C)n1-c1ccc(OC(F)(F)F)cc1	-14%	.	?	.	.	.	.	NNMT counter=-17%
Cc1cc(-c2nnc3n2CCCC3)c(C)n1-c1ccccc1	.	.	22%	.	.	.	.
CC[C@@H](C)Nc1cc(C(=O)NC2CC3CC[C@@H](C2)N3c2ccc(C(=O)C3CC3)cn2)c(C)cc1C(N)=O (some centres not stated)	-11%	.	4%[57.5 µM]	.	.	.	.	NNMT counter=-21%
Cc1cc(-c2ncc(CC(=O)Nc3ccc(-c4cnccn4)cn3)cc2C)ccn1	-10%	-1%	5%[57.5 µM]	.	.	.	.	NNMT counter=?
